Sampled rows, rich in hits. Any-hit rate of the full collection: about 1.2%.
Avidin fluor: green autofluorescence of compounds with avidin beads – biophysical, 488/530 nm, flow cytometry, artefact control, profiling panel; 0.38% of 220,000 active; AID 1775, 2009; compound fluorescence 488/530 nm; hits give high values; fluorescence (KMESF) at 10 µM; in the data active = fluorescence above about 47
RGS4-Gao reg: modulators of RGS4 binding to Galphao, primary screen, biochemical, multiplexed bead flow cytometry. actives lie on both sides. Guanine nucleotide-binding protein G(o) subunit alpha (Homo sapiens), P09471. binding response (% of control), % at 10 µM. 0.33% of 220,000 active; in the data active = binding response below about 49% or above about 150%; inactive = in between;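 also: fluorescent Galphao activated with aluminum fluoride binding bead-coupled RGS4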
Target sequence (P09471 whole entry, looked up): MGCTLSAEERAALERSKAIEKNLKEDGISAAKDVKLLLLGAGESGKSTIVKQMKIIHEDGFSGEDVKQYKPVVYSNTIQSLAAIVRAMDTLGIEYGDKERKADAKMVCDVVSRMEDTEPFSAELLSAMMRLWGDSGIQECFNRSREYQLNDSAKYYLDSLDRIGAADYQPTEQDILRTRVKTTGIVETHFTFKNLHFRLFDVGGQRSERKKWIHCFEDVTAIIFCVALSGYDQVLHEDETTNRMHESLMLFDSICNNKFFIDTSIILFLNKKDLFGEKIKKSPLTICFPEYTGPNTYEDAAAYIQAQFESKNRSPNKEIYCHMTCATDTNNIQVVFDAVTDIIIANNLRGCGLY
GSH fluor: compound fluorescence on glutathione beads, profiling panel, artefact control, biophysical, 488/530 nm, flow cytometry. GSH beads flow cytometry, compound fluorescence 488/530 nm; hits give high values. fluorescence (KMESF) at 10 µM. 0.25% of 190,000 active. AID 1776, 2009; in the data active = fluorescence above about 89;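 also: glutathione beads carrying GST-tagged Bcl family fusion proteins plus one bare bead set; values are compound well signal with DMSO vehicle wells as background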
RGS8-Gao reg: RGS8-Galphao binding modulators, primary screen, biochemical, multiplexed bead flow cytometry | AID 1423, 2008 | actives lie on both sides | Guanine nucleotide-binding protein G(o) subunit alpha (Homo sapiens), P09471 | response (percent of control binding), % at 10 µM | 0.34% of 220,000 active; in the data active = response below about 60% or above about 140%; inactive = in between;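 also: Galphao activated as the GDP aluminium fluoride complex binding bead-coupled RGS8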
RGS7-Gao reg: RGS7-Galphao binding modulators, primary screen, biochemical, multiplexed bead flow cytometry. binding response (% of control), % at 10 µM. Guanine nucleotide-binding protein G(o) subunit alpha (Homo sapiens), P09471. 0.35% of 220,000 active. actives lie on both sides; in the data active = binding response below about 49% or above about 150%; inconclusive = no clear call, values can overlap the other calls; inactive = in between;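 also: fluorescent Galphao held in activated GDP-AlF4 state binding bead-coupled RGS7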
RGS16-Gao HTS: modulators of RGS16 binding to Galphao, primary screen, biochemical, human proteins, multiplexed bead flow cytometry | bead-based flow cytometry RGS16-Galphao binding, fluorescence; actives lie on both sides | binding response (% of control), % at 10 µM | 0.38% of 220,000 active | AID 1441, 2008 | Regulator of G-protein signaling 16 (Homo sapiens) + Guanine nucleotide-binding protein …;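 also: Galphao activated by GDP with aluminum fluoride before binding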
Target sequence (O15492 whole entry, looked up): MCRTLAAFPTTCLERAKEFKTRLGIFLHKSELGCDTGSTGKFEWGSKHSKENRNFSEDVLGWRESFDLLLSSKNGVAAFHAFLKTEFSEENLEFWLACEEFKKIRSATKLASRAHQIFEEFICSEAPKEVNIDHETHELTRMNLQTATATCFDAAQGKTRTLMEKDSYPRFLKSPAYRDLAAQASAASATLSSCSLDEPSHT
Target sequence (P09471 whole entry, looked up): as the sequence (P09471 whole entry, looked up) above
RGS-Gao: modulators of RGS–Galpha-o binding, primary screen, biochemical, multiplexed beads, flow cytometry, RGS4/7/8/16/19 | shares compounds with RGS16-Gao HTS | multiplexed bead flow cytometry | RGS4–Galpha-o binding response, % at 10 µM | 99% of 1,600 active;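 also: fluorescently labeled Galpha-o bound to GDP with aluminium fluoride binding biotinylated RGS beads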
Biotin-avidin: disruption of biotin probe capture by avidin, counter-screen for RGS protein interaction modulators, biochemical, flow cytometry, bead-based | shares compounds with RGS16-Gao HTS | 1,700 tested, under 10 active | inhibition, % at 10 µM | streptavidin beads, fluorescein-biotin binding;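 active = inhibition above 50%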;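 also: median green fluorescence of gated singlet beads compared with DMSO control wells; 0% = DMSO wells and 100% = complete loss of bead fluorescence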
RGS8-Gao confirm: RGS8-Galphao binding modulators, confirmation, biochemical, multiplexed bead flow cytometry, single concentration | shares compounds with RGS16-Gao HTS | bead-based flow cytometry RGS8-Galphao binding, fluorescence; actives lie on both sides | binding response (% of control), % at 10 µM | 3% of 1,700 active | AID 1836, 2009; in the data active = binding response below about 72% or above about 130%; inactive = in between;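 also: Galphao activated as GDP AlF4 complex before binding bead RGS8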
RGS7-Gao confirm: RGS7-Galphao binding modulators, confirmation, biochemical, multiplexed bead flow cytometry, single concentration. shares compounds with RGS16-Gao HTS. response (percent of control binding), % at 10 µM. 7.8% of 1,700 active. bead-based flow cytometry RGS7-Galphao binding; actives lie on both sides; in the data active = response below about 75% or above about 130%; inactive = in between;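 also: fluorescent Galphao activated with GDP and aluminum fluoride binding bead-coupled RGS7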
RGS16-Gao conf: modulators of RGS16-Galphao protein binding, confirmation, biochemical, single concentration, multiplexed bead flow cytometry. response (% of control binding), % at 10 µM. bead-based flow cytometry; actives lie on both sides. AID 1838, 2009. shares compounds with RGS16-Gao HTS. 4% of 1,700 active; in the data active = response below about 74% or above about 130%; inactive = in between;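 also: Galphao activated as the GDP aluminium fluoride complex binding bead-coupled RGS16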
RGS4-Gao single: modulators of RGS4-Galphao protein binding, confirmation, biochemical, single concentration, multiplexed bead flow cytometry | shares compounds with RGS16-Gao HTS | actives lie on both sides | AID 1840, 2009 | 4% of 1,700 active | binding response (% of control), % at 10 µM; in the data active = binding response below about 74% or above about 130%; inactive = in between
RGS19-Gao single: regulators of RGS19-Galphao binding, confirmation, biochemical, single point, multiplexed bead flow cytometry; 5% of 1,700 active; AID 1841, 2009; shares compounds with RGS16-Gao HTS; response (percent of control binding), % at 10 µM; bead-based flow cytometry RGS19-Galphao binding; actives lie on both sides; in the data active = response below about 50% or above about 160%; inactive = in between;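 also: 100% = no compound control and 0% = blank background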
* = called active by the depositor; ? = inconclusive; nt = no result shown; [ ] = remark or other dose. Unless noted, no rule for the calls is given here.

SMILES	Avidin fluor	RGS4-Gao reg	GSH fluor	RGS8-Gao reg	RGS7-Gao reg	RGS16-Gao HTS	RGS-Gao	Biotin-avidin	RGS8-Gao confirm	RGS7-Gao confirm	RGS16-Gao conf	RGS4-Gao single	RGS19-Gao single
Cc1cc(C)c(-c2cc(NC(=O)CSc3n[nH]c(N)n3)n(-c3ccccc3)n2)cc1C	-5	-44*	33	6.7*	-16*	-38*	nt	0	100	106	102	103	106
Cc1ccc2[nH]c3c(c2c1)CC/C(=C/c1ccccc1)C3=O	194*	113	13	96	214*[activator]	129	113*	4	94	94	93	97	97
O=C(NC1CCCCC1)c1ccc(N2CCCC2=O)cc1	19	108	15	131	120	211*[activator]	108*	nt	nt	nt	nt	nt	nt
CCNC(=O)NC(=O)CSc1ccc(NC(C)=O)cc1	13	47*	12	73	54	58	nt	0	110	113	114	108	121
c1ccc(-c2nnsc2-c2nc3ccccc3[nH]2)cc1	6	84	18	56*	62	99	84*	-1	106	107	104	107	100
Cc1ccc2cc(C)c(Sc3nnnn3-c3ccccc3)nc2c1	17	112	4	119	106	191*[activator]	112*	-1	109	111	114	108	126
O=C(NCC1CCCO1)C(c1cccs1)N(Cc1ccccc1Cl)C(=O)c1ccc(-c2ccccc2)[nH]1 (centres undefined)	14	99	7	119	87	178*[activator]	99*	2	101	98	102	99	92
O=C(CSc1nnc(COc2ccccc2)o1)N1CCOCC1	14	96	20	97	?	97	nt	nt	nt	nt	nt	nt	nt
C=Cn1nc(C)c2ccccc2c1=O	0	25*	31	16*	14*	17*	nt	1	99	100	99	99	104
O=C(CS(=O)(=O)c1ccccc1)Nc1ccc(S(=O)(=O)Nc2ncccn2)cc1	13	35*	9	32*	35*	26	nt	0	97	91	96	94	90
CC(=O)c1sc(-c2ccc(F)cc2)cc1NS(=O)(=O)c1ccccc1	-3	-36*	nt	1.8*	?	-20*	nt	-1	101	98	101	101	102
CN1C(=O)CSc2ccc(NC(=O)N3CCC(N4CCCCC4)CC3)cc21	4	109	59	127	110	278*[activator]	109*	-5	98	64*	77	77	65
CC(/C=N/n1c(-c2ccc(C)cc2)n[nH]c1=S)=C\c1ccco1	11	96	17	99	105	105	nt	nt	nt	nt	nt	nt	nt
Cc1ccc(-c2nc3cccnc3s2)cc1NS(=O)(=O)c1ccc2c(c1)CCCC2	2	28*	16	46*	32*	29	nt	0	104	102	103	104	107
O=C1C(=Nc2cccc(Cl)c2)CC(c2ccc(Cl)cc2)N1c1cccc(Cl)c1 (centres undefined)	4	103	nt	113	?	115	nt	nt	nt	nt	nt	nt	nt
COc1cc(C(=O)Nc2ccc(-n3cnnn3)c(C)c2)cc(OC)c1OC	1	25*	20	41*	28*	24*	nt	0	108	106	117	105	121
O=c1[nH]cc(N(CCO)CCO)c(=O)[nH]1	8	100	nt	101	?	101	nt	nt	nt	nt	nt	nt	nt
COc1ccccc1-c1cc(C(=O)NCc2ccc(F)cc2)no1	23	100	23	100	96	99	nt	nt	nt	nt	nt	nt	nt
COc1ccc(/C=C\C(=O)NCc2ccc3c(c2)cc(C)n3C)cc1OC	4	79	15	71	79	23*	79*	nt	nt	nt	nt	nt	nt
O=C(O)C(Cc1c[nH]c2ccccc12)NS(=O)(=O)c1ccc(Cl)cc1 (centres undefined)	8	113	18	110	?	118	nt	nt	nt	nt	nt	nt	nt
O=S(=O)(NCCNS(=O)(=O)c1ccc(F)cc1)c1ccc(F)cc1	8	102	41	103	97	95	nt	nt	nt	nt	nt	nt	nt
CC(C)(C)C(=O)Cn1ncc(Br)c(Br)c1=O	7	90	20	95	86	93	nt	nt	nt	nt	nt	nt	nt
Cc1cccc(C(=O)NC2CC(C)(C)NC(C)(C)C2)c1	82*	101	14	98	172*[activator]	113	101*	1	92	93	92	92	84
O=C(CCn1c(=S)oc2ccccc21)Nc1cccc(O)c1	0	22*	16	15*	9.9*	12*	nt	0	99	102	97	99	104
Cc1onc(-c2ccccc2)c1C(=O)N/N=C/C=C/c1ccccc1	6	101	nt	101	?	104	nt	nt	nt	nt	nt	nt	nt

Bioassay records deposited in PubChem BioAssay by NMMLSC.
